Bioassay records from PubChem.
PAFAH2 FP inh: PAFAH2 (human) inhibition | Q99487 | recombinant PAFAH2, FP-rhodamine activity probe, fluorescence polarization | inhibition, % at 3.39 µM | 340,000 compounds, 0.99% hits | AID 492956;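 active means inhibition above the mean over all tested compounds plus 3 SD, cut at about 30% in these data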;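 further: inhibitors block probe labeling of enzyme so polarization drops; 0% = enzyme with DMSO and 100% = wells lacking PAFAH2 protein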
pPAFAH FP inh: pPAFAH (human) enzyme inhibition | AID 463082 | 330,000 compounds, 1.5% hits | inhibition, % at 3.39 µM | recombinant pPAFAH, FP-rhodamine probe fluorescence polarization;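 active means inhibition above the mean inhibition across the screen plus 3 SD, cut at about 25% in these data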;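 further: inhibitors block binding of the rhodamine activity-based probe so polarization drops; 0% = enzyme with DMSO and 100% = wells lacking pPAFAH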
Target sequence (Q13093 whole entry, looked up): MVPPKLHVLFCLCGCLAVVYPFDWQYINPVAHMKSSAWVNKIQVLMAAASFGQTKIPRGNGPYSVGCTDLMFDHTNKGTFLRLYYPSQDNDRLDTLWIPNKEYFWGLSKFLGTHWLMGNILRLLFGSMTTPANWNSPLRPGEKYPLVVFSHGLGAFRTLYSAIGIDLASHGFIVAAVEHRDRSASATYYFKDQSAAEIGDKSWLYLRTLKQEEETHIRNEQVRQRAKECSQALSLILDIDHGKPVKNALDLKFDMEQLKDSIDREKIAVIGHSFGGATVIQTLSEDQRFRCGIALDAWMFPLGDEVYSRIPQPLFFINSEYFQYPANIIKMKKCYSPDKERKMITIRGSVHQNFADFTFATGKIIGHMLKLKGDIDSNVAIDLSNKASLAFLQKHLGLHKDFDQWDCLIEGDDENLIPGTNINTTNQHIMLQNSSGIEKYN
PAFAH1B3 FP inh: inhibitors of human PAFAH1B3; 340,000 compounds, 0.28% hits; recombinant PAFAH1B3, FP-rhodamine probe, fluorescence polarization; inhibition, % at 3.39 µM; Q15102;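 active means inhibition above the screen-wide average of all tested compounds plus 3 SD, cut at about 25% in these data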;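 further: 0% = enzyme with DMSO only and 100% = wells lacking PAFAH1B3 protein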
TCR CD3 inh: human TCR-CD3 binding inhibition | TAMRA-labeled TCR probe fluorescence, biochemical | inhibition, % at 9.4 µM | 360,000 compounds, 0.37% hits; in the data active means inhibition above about 19%;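 further: recombinant mutant TCR 2C K166C tagged with TAMRA read by polarization; 0% = receptor in buffer alone and 100% = receptor with positive control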
PAFAH1B2 inh: inhibitors of human PAFAH1B2; P68402; recombinant PAFAH1B2, FP-rhodamine activity probe, fluorescence polarization; inhibition, % at 3.39 µM; 340,000 compounds, 1.2% hits;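 active means inhibition above the mean of all tested compounds plus 3 SD, cut at about 24% in these data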;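 further: 0% = enzyme with DMSO and 100% = wells lacking PAFAH1B2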
Starred values were filed as active, the others as inactive; · = not tested or not shown. A selection: hits, their analogues and other compounds. The true share with any hit is near 2.7%.

SMILES	PAFAH2 FP inh	pPAFAH FP inh	PAFAH1B3 FP inh	TCR CD3 inh	PAFAH1B2 inh
NC(CO)C(=O)NNCc1ccc(O)c(O)c1O (stereo not given)	8	28*	19	16	6
COc1cc(/C=C/C(=O)OCC(=O)NCC(=O)Nc2cccc(C)c2C)ccc1OC(F)F	0	0	2	-6	2
COc1ccc(/C=N\NC(=O)c2ccccc2)cc1COc1ccccc1	-5	8	6	-6	1
Cc1cn(CC(=O)NCCCn2ccnc2)c(=O)[nH]c1=O	-2	·	4	-5	2
O=C(CCCN1C(=O)/C(=C/c2cccs2)SC1=S)NNC(=O)c1ccncc1	-3	3	5	8	-4
COc1cccc(NC(=O)CN(C)C(=O)c2cccc(NS(=O)(=O)c3ccc(Br)cc3)c2)c1	4	·	0	-6	30*
O=C(C[C@H]1C/C=C/CC[C@H](Cc2ccc(F)cc2)C(=O)O[C@H](c2ccccc2)CNC1=O)NCCO	9	13	9	5	30*
COc1ccc(-c2nc3ccccn3c2Cl)cc1	-3	2	-3	2	2
C[C@@H]1COC(=O)[C@@H](CC(=O)OC(C)(C)C)C/C=C\C[C@@H](CC(=O)NCCO)C(=O)N1	4	-4	10	-1	8
Cc1cccc(C(=O)NNC(=O)C23CC4CC(CC(C4)C2)C3)c1O	31*	11	5	9	37*
CCc1ccc(S(=O)(=O)/N=C2\C=CC(=O)c3ccccc32)cc1	·	40*	·	·	·
CN1C(=O)C(C)(C)c2cc(S(=O)(=O)NCc3ccc(Cl)cc3)ccc21	6	6	10	-9	7
CC(OC(=O)Cn1cnc2c1c(=O)n(C)c(=O)n2C)C(=O)c1ccccc1 (stereo not given)	1	3	9	-2	-4
CC(C)c1cc(Nc2cccc(O)c2)cc(C(C)C)c1O	·	26*	·	·	·
CCCCNC(=O)c1cccc(S(=O)(=O)N2CC3(C)CC2CC(C)(C)C3)c1 (stereo not given)	8	2	1	-4	36*
CN(CC(=O)Nc1ccccc1Cl)C(=O)COC(=O)c1ccc([N+](=O)[O-])s1	34*	10	48*	-6	19
Cc1cccc(CCNC(=O)c2cc(S(=O)(=O)N3CCCCC3)c[nH]2)c1	-1	-5	2	-7	8
CCCN1CCCCC(NC(=O)c2cccs2)C1=O (stereo not given)	·	·	·	7	·
CC(=O)Nc1ccc(N/C=C/C(=O)c2ccco2)cc1	-4	3	-4	-4	3
O=C(NCc1ccco1)c1c2c(nc3ccccc13)CCC2	15	27*	6	6	4
Cc1cc(C)c2nc(-c3cccc(Cl)c3)c(C)c(C(=O)N3CCOCC3)c2c1	0	0	5	10	5
Clc1ccc2nc(-c3ccccn3)c(Nc3ccc4c(c3)OCO4)n2c1	-2	27*	11	7	-2
CSC[C@@H]1NC(=S)N(c2ccc(C)cc2)C1=O	15	14	49*	-1	27*
O=c1/c(=C/c2ccccn2)sc2nc3ccccc3n12	5	4	8	1	4
O=C(COc1ccc2c(c1)oc(=O)c1ccccc12)NCCN1CCOCC1	2	-8	3	-2	1
SMILES	PAFAH2 FP inh	pPAFAH FP inh	PAFAH1B3 FP inh	TCR CD3 inh	PAFAH1B2 inh
COCc1nnc(NC(=O)CCCOc2ccccc2)s1	-2	34*	11	2	2
Cc1c(NC(=O)C(C)OC(=O)C23CC4CC(CC(Br)(C4)C2)C3)c(=O)n(-c2ccccc2)n1C (stereo not given)	-3	-8	2	4	48*
Cc1csc(=O)n1CCC(=O)OCC(=O)N(CC(C)C)c1c(N)n(Cc2ccccc2)c(=O)[nH]c1=O	-5	26*	13	2	4
NC1=NC(=Nc2cccc(S(N)(=O)=O)c2)c2ccccc21	-1	3	10	2	3
COc1cccc(N2C(=O)Nc3ccc(Br)cc3C2(O)C(=O)NCCCOC(C)C)c1 (stereo not given)	-5	-2	3	0	4
CCC(=O)OC1(C)C(=O)C=C2C=C(CCCCNC(=O)OC(C)(C)C)OC=C2C1=O (stereo not given)	·	30*	·	·	·
CCSc1cc(N2CCCC2)nc(-c2ccc(Cl)cc2)n1	-9	-6	-8	1	-2
